Shown are actives, neighbours in structure and some others; about 3.5% of the full set was active somewhere.
FBW7 activator: FBW7 E3 ligase activators, primary screen, biochemical, AlphaScreen, human; AlphaScreen FBW7–phospho-cyclin E peptide binding, activator screen; normalized activity (activation), % at 26.1 µM; 650,000 compounds, 0.13% hits; AID 1259310, 2017; in the data active = normalized activity above about 1.9%;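 also: purified mutant Fbw7 with reduced substrate affinity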
Target sequence (Q969H0 whole entry, looked up): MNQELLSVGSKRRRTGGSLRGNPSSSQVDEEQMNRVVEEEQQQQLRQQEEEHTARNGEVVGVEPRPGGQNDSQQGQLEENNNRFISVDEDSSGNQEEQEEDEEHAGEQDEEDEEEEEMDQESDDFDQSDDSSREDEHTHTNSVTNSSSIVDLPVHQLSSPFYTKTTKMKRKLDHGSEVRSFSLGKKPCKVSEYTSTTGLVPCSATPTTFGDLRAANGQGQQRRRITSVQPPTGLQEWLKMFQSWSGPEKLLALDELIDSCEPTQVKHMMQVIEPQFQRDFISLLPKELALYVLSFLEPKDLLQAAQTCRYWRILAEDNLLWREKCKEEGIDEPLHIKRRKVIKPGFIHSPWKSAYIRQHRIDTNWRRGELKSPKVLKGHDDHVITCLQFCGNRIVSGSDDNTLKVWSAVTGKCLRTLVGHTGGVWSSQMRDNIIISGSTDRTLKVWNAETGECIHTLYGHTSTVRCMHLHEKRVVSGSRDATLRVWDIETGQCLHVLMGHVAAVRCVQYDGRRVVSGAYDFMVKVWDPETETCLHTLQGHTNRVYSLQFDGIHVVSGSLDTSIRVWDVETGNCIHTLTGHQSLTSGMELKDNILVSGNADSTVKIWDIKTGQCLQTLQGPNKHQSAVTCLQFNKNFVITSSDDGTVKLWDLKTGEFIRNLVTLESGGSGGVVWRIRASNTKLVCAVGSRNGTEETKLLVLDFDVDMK
MITF inh: MITF inhibitors, primary screen, biochemical, AlphaScreen, human. Microphthalmia-associated transcription factor (Homo sapiens), O75030. AlphaScreen MITF homodimerization, bead proximity signal. inhibition, % at 2.6 µM. 650,000 compounds, 0.91% hits; in the data active = inhibition above about 50%
GPR151 ag: activators of human GPR151, primary screen, cell-based, PathHunter beta-arrestin, luminescence | G-protein coupled receptor 151 (Homo sapiens), Q8TDV0 | PathHunter beta-arrestin GPR151 cells | activation, % at 11.2 µM | 650,000 compounds, 1% hits; in the data active = activation above about 4.9%
TEAD-YAP inh: TEAD-YAP interaction inhibition, primary screen, TEAD-YAP interaction inhibitor project, luminescence, HEK-TIYL cells | 640,000 compounds, 1.4% hits | TEAD-Gal4/YAP UAS-luciferase luminescence | AID 1259422, 2018 | inhibition, % at 9.12 µM; in the data active = inhibition above about 32%
Hits are given with their value; i = inactive; ! = not active in a repeat.

SMILES	FBW7 activator	MITF inh	GPR151 ag	TEAD-YAP inh
OCCC1CCCCN1c1ccnc2c(-c3cccc(O)c3)cnn12 (configuration not stated)	i	i	i	95
c1ccc2[nH]c(CNc3cc(-c4ccc(N5CCOCC5)nc4)ncn3)nc2c1	i	i	i	i
CC1=CC(C)(C)N(C(=O)CSc2ncccn2)c2ccc(C)cc21	i	i	i	i
CNC(=O)c1cc(F)ccc1Nc1cc(Nc2cc(-c3cncnc3)nc(C)n2)ncc1C(F)(F)F	i	i	i	55
CC1=Nc2cc(C(=O)NCCN3CCOCC3)ccc2Sc2ccc(Cl)cc21	i	i	i	i
CCCN1C(=O)C(O)(CC(=O)c2ccc([N+](=O)[O-])cc2)c2cc(Br)ccc21 (configuration not stated)	i	i	i	50
O=C(CSc1nc2ccc([N+](=O)[O-])cc2[nH]1)Nc1ccc(F)cc1	i	i	i	i
CCOC(=O)c1nnn(-c2nonc2N)c1CN(Cc1ccccc1)C(C)C	i	i	i	44
Cc1ccc(S(=O)Cc2ccc(C(=O)N3CCN(c4ccccc4)CC3)o2)cc1 (configuration not stated)	i	i	i	50
COCCn1c(=N)c(C(=O)NCc2cccnc2)cc2c(=O)n3cccc(C)c3nc21	i	i	i	i
O=C(N/N=C/c1cccc(O)c1O)c1cc(O)cc(O)c1	i	61	i	i
COC(=O)c1ccc(NS(=O)(=O)c2ccc(N3C(=O)CCC3=O)cc2)cc1	i	i	i	i
O=c1nc(/C=C/c2cc3c(cc2Br)OCO3)cc(C(F)(F)F)[nH]1	i	i	i	i
COc1ccc(OC)c(C(=O)c2oc3ccc(Cl)cc3c2NC(C)=O)c1	i	i	i	i
CN=c1scc(-c2ccc(C)c(C)c2)n1/N=C/c1ccc(O)c(O)c1O	i	i	i	70
CCCCNC(=O)C(=O)Nc1ccccc1OCC	2.3	i	i	i
COc1ccc(/C=C2\C=C(c3ccccc3)N(c3ccc(C)cc3Br)C2=O)cc1	i	i	i	47
CCNc1cc(N(CC)CCO)c2noc3c2c1C(=O)c1ccccc1-3	i	i	i	i
Cc1nc(-c2ccc(C(=O)Nc3ccc(O)cc3)cc2)cs1	i	i	i	90.5
O=C(NCC1CCCO1)C1C2C=CC3(CN(Cc4ccccc4)C(=O)C13)O2 (configuration not stated)	i	i	i	i
CCCc1ccc(Oc2c(C(F)(F)F)oc3cc(OC(C)=O)ccc3c2=O)cc1	i	i	i	83
O=C1OC(c2ccc(-c3ccccc3)cc2)=N/C1=C\c1cccc(F)c1	i	i	i	i
CCCOc1ccc(-c2cn3ccccc3n2)cc1	i	i	i	79.0
Cc1ccc(-c2cc(C(=O)N3CCN(c4ccccc4)CC3)c3ccccc3n2)s1	i	i	i	49
CC(NC(=O)CCl)C1COc2ccccc2O1 (configuration not stated)	i	i	i	37
SMILES	FBW7 activator	MITF inh	GPR151 ag	TEAD-YAP inh
CC(C)NCCCOc1ccc2ccccc2c1Br	i	i	i	40.0
O=C(COc1ccccc1)Nc1ccc(C(=O)NCC2OCCc3ccccc32)cc1 (configuration not stated)	i	i	i	i
CCOc1ccc(NC(=O)CCCC(=O)OCC(=O)c2ccc(C)c([N+](=O)[O-])c2)cc1	i	i	i	i
FC(F)(F)C1=Nc2cccc3cccc(c23)N1	i	114.1	i	i
O=C(N/N=C/c1cccc([N+](=O)[O-])c1O)c1cccc([N+](=O)[O-])c1	i	53	i	i
N#Cc1c(N)nc(SCC(=O)c2ccc([N+](=O)[O-])cc2)c(C#N)c1Cc1ccccc1	i	i	i	i
CNC(=O)c1ccccc1Nc1cc(Nc2ccc(N3CCN(C)CC3)cc2OC)ncc1C(F)(F)F	i	i	i	85
O=C(Oc1ccc([N+](=O)[O-])c2cccnc12)c1ccccc1	i	82	i	57
Cc1cc(C)c(CN2CCc3nnc(CNC(=O)Cc4cccc(F)c4)n3CC2)cc1C	i	i	i	i
COc1ccc(/C=C2\SC(=Nc3cc(C)cc(C)c3)NC2=O)c(OC)c1	i	i	i	57.2
COc1ccc(/C=C2\SC(=O)NC2=Nc2ccc(C)cc2)c(OC)c1	i	i	i	57.6
CC(=O)c1oc2ccc3c(C)cc(=O)oc3c2c1-c1ccccc1	i	i	i	i
O=C(Cc1c(F)cccc1Cl)Nc1cc(C(=O)N2CCC(Cc3ccccc3)CC2)ccc1N1CC2CC(C1)c1cccc(=O)n1C2 (configuration not stated)	i	i	i	i
Cc1ccc(-c2nc(NCc3ccccc3)c3ccccc3n2)cc1	i	i	i	i
COC(=O)C1=C(C)NC(C)=C(C(=O)OC)C1c1cn(-c2ccccc2)nc1-c1ccccc1	i	i	i	i
CCCOCCOC(=O)c1[nH]c2c(c1C)C(=O)CC(c1ccc(OC)c(OC)c1)C2 (configuration not stated)	i	i	i	i
Cc1cnc(Nc2nc3ccccc3n2C)nc1NCc1ccccc1	i	i	i	42
COc1cccc(C2CC(=O)Nc3cc(C)c(C)cc32)c1OC (configuration not stated)	i	i	i	i
CCOc1ccc(S(=O)(=O)NC2CC2)cc1	i	i	i	i
CCOc1cccc(C2C(C(=O)OCCSCC)=C(C)NC3=C2C(=O)C(C(=O)OC)C(C)C3)c1 (configuration not stated)	1.9	i	i	i
Cn1cccc1CN1CC[C@H]2[C@H](CCC(=O)N2Cc2ccc(F)cc2)C1	i	i	i	i
COc1ccc2c(c1)CC/C(=C\c1cccn1C)C2=O	i	i	i	46
CNC(=O)c1ccccc1Nc1cc(NC(=O)Cc2cccc(F)c2)ncc1C(F)(F)F	i	i	i	72.1
CC(c1cccs1)N(C)C(=O)Cn1cc(NC(=O)CCOc2ccccc2)cn1 (configuration not stated)	i	i	i	i
O=C(Nc1cccc(O)c1)c1c(O)c2c([nH]c1=O)CCCC2	i	i	i	55.9
SMILES	FBW7 activator	MITF inh	GPR151 ag	TEAD-YAP inh
COc1cc(/C=C2/C(=N)N3N=C(C)SC3=NC2=O)cc(I)c1OCc1ccccc1C	i	i	i	i
COc1ccc(C(=O)Nc2cc(C)c(O)c(C)c2)cc1	i	i	i	i
COc1ccc(NC(C)=O)cc1NC(=O)c1ccccc1Br	i	i	i	i
O=C(/C=C\Nc1ccc2c(c1)OCO2)c1ccccc1	i	i	i	73.8
CCCc1ccc(-c2ccc(-c3noc(-c4cc(-c5ccc(F)cc5)nc5ccccc45)n3)cc2)cc1	i	i	i	i
c1ccc2c(c1)Nc1ccccc1C2NNC1c2ccccc2Nc2ccccc21	i	i	i	69
CCOC(=O)c1sc(NCC(=O)N2CCCc3ccccc32)c(C#N)c1C	i	i	i	i
Cc1cc(C)n2nc(C(=O)N/N=C/c3ccccc3O)nc2n1	i	i	i	i
COCCNC(=O)c1ccc2c(c1)N=C(C)c1cc(Cl)ccc1S2	i	i	i	57.4

Source: PubChem (The Scripps Research Institute Molecular Screening Center)
